# aSyn 5UTR act: Activators working through SNCA 5'UTR binding (MLPCN) | alpha-synuclein 5'UTR reporter, activators screen | 300,000 compounds, 7.1% hits | activity score, % (tested at 7.5 µM), hits read low; in the data active = activity score below about -60%
# The depositor's hits bear a star. Not all results are given here.
SMILES,aSyn 5UTR act
Cc1nn(-c2cccc(C(F)(F)F)c2)c(Cl)c1/C=N/Nc1cccc(C(=O)O)c1,-108*
COc1ccc(-c2csc(Nc3ncccn3)n2)cc1C,-76*
Cc1cc(C(=O)N/N=C/C(Cl)=C/c2ccccc2)c(C)o1,-67*
Cn1ccnc1SCC(=O)c1ccc(O)cc1,-65*
Cc1ccc(C(=O)N/C(=C\c2ccccc2)C(=O)OCc2ccccc2)cc1,-122*
COc1ccc(SCC(=O)c2cc(C)c(OC(=S)N(C)C)c(C)c2)cc1,-82*
Cc1snc(SCC(=O)c2ccc(Cl)cc2)c1C#N,-140*
CC(C)(C)c1ccc(/C=C/C(=O)Nc2cccnc2)cc1,-232*
Cc1cccn2cc(-c3ccc(F)cc3)nc12,-88*
COc1ccccc1-n1cnc2cc(NC(=O)c3ccco3)ccc21,-87*
O=C(Nc1ccc(-c2nc3ccccc3s2)c(O)c1)C1=COCCO1,-80*
Cc1ccc(NC(=O)c2ccc(NCCN)c([N+](=O)[O-])c2)cc1Cl,-85*
O=C(NCCO)c1ccc(CSc2nc3ccccc3[nH]2)cc1,-66*
COc1ccc(/C(C#N)=C/c2cccnc2)cc1,-71*
CCc1ccc(NC(=O)c2noc3c2CCCCC3)cc1,-182*
CCn1c2ccccc2c2cc(NC(=O)CSc3nnc(-c4ccccc4)o3)ccc21,-155*
C/C(=N\NC(=O)c1ccco1)c1ccc(-c2ccccc2)cc1,-126*
COc1ccc(NC(=S)N/C(=N/S(=O)(=O)c2ccc(C)cc2)c2ccccc2)cc1,-146*
Cc1ccc(/C=C(\C#N)c2nc3ccccc3[nH]2)s1,-229*
Nc1ccc(-c2nc3ccc([N+](=O)[O-])cc3[nH]2)cc1,-84*
CS(=O)(=O)c1nc(S(=O)(=O)c2ccc(Cl)cc2)c(N2CCC3(CC2)OCCO3)s1,-156*
O=C1CCC(O)CCN1CCSc1ccccc1 (stereo not drawn),-93*
COc1ccc(/C=C/C(=O)c2ccccn2)cc1,-98*
CC1CCCN(C(=O)COC(=O)c2n[nH]c3ccccc23)C1 (stereo not drawn),-140*
O=C(Nc1ncccc1O)c1ccc(Oc2ccccc2)cc1,-198*
SMILES,aSyn 5UTR act
O=C(/C=C/c1ccco1)NC(=S)Nc1nc(-c2ccc(Cl)cc2)cs1,-76*
Cc1[nH]n(-c2ccc(Cl)cc2)c(=O)c1N=Nc1cccnc1,-93*
O=C(CCc1ccccc1)Nc1ccc(F)cc1F,-68*
Cc1ccc(/C(N)=N/OC(=O)c2ccc(F)cc2)cc1,-194*
O=C(Nc1ccc(-c2cn3c(n2)SCC3)cc1)c1ccc2c(c1)OCO2,-87*
CCCOC(=O)c1ccc(NC(=O)C2CCCO2)cc1 (stereo not drawn),-110*
Nc1c(-c2cccc(Cl)c2)cnn1-c1ccccc1,-122*
Cc1nc(-c2ccc(S(=O)(=O)Oc3ccccc3Cl)s2)cs1,-68*
CNc1oc(-c2cccc3ccccc23)nc1C#N,-105*
CCOc1ccc(C(=O)O/N=C(\N)c2ccccn2)cc1,62
S=C(Nc1ccc(Br)cc1Cl)N1CCCC1,-91*
CN(C)CC/C=C1/c2ccccc2CS(=O)(=O)c2ccccc21,-74*
CCN(CC)CCOC(=O)C(Cc1ccco1)Cc1cccc2ccccc12 (stereo not drawn),104
O=C(Cc1nc2ccccc2[nH]1)c1ccc([N+](=O)[O-])cc1,-90*
COc1cc2c(cc1NC(=O)Cc1ccc(C)cc1)oc1ccccc12,-130*
Nc1[nH]n(-c2ccccc2)c(=O)c1N=Nc1ccccc1[N+](=O)[O-],-133*
CC1CCN(C(=O)CSc2nc3ccccc3[nH]2)CC1,-105*
N#Cc1cc2c(nc1SCC(=O)Nc1sc3c(c1C#N)CCC3)CCCCC2,-122*
CN(C)CCN(C(=O)c1cc(Cl)sc1Cl)c1nc2ccc(F)cc2s1,-94*
O=C(CSCCO)Nc1ccc(C2CCCCC2)cc1,-127*
c1coc(CN2CN=C(Nc3nc4ccccc4s3)NC2)c1,-81*
COc1cccc(-c2noc(C3CCCN(C(=O)c4ccccc4OC)C3)n2)c1 (stereo not drawn),-85*
Cn1ncc(SCc2ccccc2)c(Cl)c1=O,-64*
COc1ccc(-c2nnc(SCCc3ccccc3)n2N)cc1,-82*
Cc1c(C(=O)OC2CCCC2C)[nH]c2c1C(=O)CCC2 (stereo not drawn),-92*
SMILES,aSyn 5UTR act
O=C(O)c1ccc(N/N=C/c2ccc(C(F)(F)F)cc2)cc1,61
Cn1c(/C(C#N)=C(\O)c2ccc(Br)s2)nc2ccccc21,-72*
COc1ccccc1Nc1ccc(Nc2ccccc2OC)nn1,-171*
CCn1c2ccccc2c2cc(NC(=O)CSc3nnc(-c4cccc(F)c4)o3)ccc21,-68*
O=C(c1cnn(-c2ccccc2)c1)c1ccc2ccccc2c1O,-119*
Cc1csc(NC(=O)c2ccc(N3CCCC3=O)cc2)n1,101
O=C(COc1ccc(Br)cc1Cl)c1ccc[nH]1,-69*
COc1ccc(Cc2nc(-c3ccccc3)no2)cc1,-176*
O=C(N/N=C\c1ccco1)Nc1cccc(Cl)c1,-131*
C/C(=N\Nc1ccc(C(=O)O)cc1)c1nc2ccccc2n1C,-148*
Cc1ccsc1/C=C1/SC(N2CCOCC2)=NC1=O,-80*
Cc1cccc(NC(=O)CNc2cc(C)ccc2C)c1,-68*
Cc1nnc(SCc2ccc(F)cc2Cl)s1,-81*
COc1cccc(NC(=O)COc2ccc3c(c2)CCC3)c1,-65*
O=[N+]([O-])c1ccc(-c2cnc(SCc3ccccc3Cl)[nH]2)cc1,-89*
N#Cc1c(NC(=O)CCCC(=O)O)sc2c1CCCCC2,90
CCNC(=S)N=Nc1c(O)[nH]c2ccc(C(C)C)cc12,63
CC1CN(S(=O)(=O)c2ccc(C(=O)Nc3nnc(-c4ccc5c(c4)CCCC5)o3)cc2)CC(C)O1 (stereo not drawn),76
N#Cc1ccccc1CSc1ccc(-c2nc3ccccc3[nH]2)cn1,-120*
CCCN1CCC(=O)N([C@H](CSc2ccc(Br)cc2)c2ccccc2)CC1,-120*
CCCN1C=CC(=C/C=C(\C#N)C(=O)OCC)C=C1,-157*
O=C(Nc1nc2ccc(F)cc2s1)C1CCCO1 (stereo not drawn),-145*
O=C(NC1CCCCCC1)C(=O)NC1CCCC1,-67*
CC(C)(C)c1ccc(N=C2SCC(=O)N2Cc2cccs2)cc1,-72*
O=[N+]([O-])c1nn(-c2ccc3c(c2)OCCO3)n(O)c1=Nc1ccccc1,80
SMILES,aSyn 5UTR act
O=C(O)c1cccc(Nc2nc(-c3cc4ccccc4oc3=O)cs2)c1,-98*
NC(=S)N/N=C/c1ccc(C23CC4CC(CC(C4)C2)C3)cc1,-310*
Cn1nnc2cc(NC(=O)Nc3cccc(Cl)c3)ccc21,-151*
COC(=O)N(C)c1nc2ccccc2s1,-77*
C[C@@H]1CC=C[C@H]2[C@H]1C(=O)N(Cc1ccccc1)[C@H]2c1ccc(-c2cc3ccccc3s2)cc1F,-138*
CCN(CC)Cc1c(O)ccc2c1O/C(=C\C=C\c1ccccc1)C2=O,-438*
O=C(CSCC(=O)N1CCCc2ccccc21)Nc1nc(-c2ccccc2)cs1,-100*

# Screening results (PubChem BioAssay)
